Assay results published in PubChem BioAssay (Tox21).
Values joined by “and” are separate entries in the source; they are usually repeats but may differ in a detail not shown here. Identical values can stand only once. Inconclusive results are not listed. Where a structure was tested more than once in an assay, its records may differ in their call. Active and inactive are the calls of the source. Unless noted, calls follow the shape of the full dose curve.

What was measured:
[1] = qHTS assay to identify small molecule antagonists of the vitamin D receptor (VDR) signaling pathway - cell viability counter screen (AID 743225; active = well fitted curve in the direction sought with a large enough effect in the repeat runs; an effect the other way counts as inactive or inconclusive; also: nearly all actives have a fitted effect of over 50% in size; also: potency is read from the fitted curve at half-maximal effect)
In short: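 VDR-bla HEK 293T cells, 4 h pre-incubation at 37C, then compound plus 1-alpha,25-dihydroxyvitamin D3 (3 nM final) for 16 h. After the beta-lactamase FRET read, CellTiter-Glo was added to the same wells; luminescence after 30 min at room temperature.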

[2] = qHTS assay to identify small molecule agonists of the NFkB signaling pathway (AID 1159509; active = well fitted curve in the direction sought with a large enough effect in the signal ratio in the repeat runs, not every such curve was filed as active; the % refers to the signal ratio; also: series mostly up to about 61 µM)
In short: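 ME-180 NFkB-bla, 2,000 cells/well, overnight plating; cpd pinned in DMSO, 5 h 37 C; B/G FRET substrate 1.5 h RT; ex 405, em 460/530 nm.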

[3] = qHTS assay to identify small molecule agonists of the NFkB signaling pathway - cell viability counter screen (AID 1159515); also: series mostly up to about 61 µM; nearly all actives have a fitted effect of over 55% in size
In short: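 5 hr compound treatment of NFkB-bla ME-180 cells (2,000/well, seeded overnight beforehand), followed by reporter substrate for 1.5 hr. CellTiter-Glo added afterward; luminescence after 30 min RT.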

[4] = qHTS assay to identify small molecule agonists of the endoplasmic reticulum stress response signaling pathway (AID 1159516; active = well fitted activation curve with a large enough effect in the signal ratio in the repeat runs, not every such curve was filed as active; the % refers to the signal ratio)
In short: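 Reporter HeLa cells (ESRE-beta-lactamase) underwent 5 hr compound incubation at 37 C and 5% CO2 in quantitative HTS format. Detection followed 2 hr of FRET substrate loading at room temperature.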

[5] = qHTS assay to identify small molecule agonists of the endoplasmic reticulum stress response signaling pathway - cell viability counter screen (AID 1159517);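 also: HeLa cells carrying an ER stress response element beta-lactamase reporter; series mostly up to about 61 µM; nearly all actives have a fitted effect of over 50% in size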
In short: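 HeLa cells carrying an ESRE-driven beta-lactamase reporter receive compound for 5 hr at 37 C. Cell viability is then gauged with CellTiter-Glo by luminescence, 30 min at room temperature.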

[6] = qHTS assay to identify small molecule antagonists of the retinoid-related orphan receptor gamma (ROR-gamma) signaling pathway - cell viability counter screen (AID 1159520; active = well fitted curve in the direction sought with a large enough effect in the repeat runs; an effect the other way counts as inactive or inconclusive; also: nearly all actives have a fitted effect of over 50% in size; also: potency is read from the fitted curve at half-maximal effect)
In short: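 Cytotoxicity was read from cellular ATP (CellTiter-Glo luminescence) after 16 hr at 37 C with 1 uM doxycycline induction. The inducer was added 2 hr after compound transfer to Tet-on ROR gamma CHO cells.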

[7] = target: Nuclear receptor ROR-gamma (Homo sapiens) (UniProt P51449); test: qHTS assay to identify small molecule antagonists of the retinoid-related orphan receptor gamma (ROR-gamma) signaling pathway (AID 1159521; active = well fitted curve in the direction sought with a large enough effect in the repeat runs; an effect the other way counts as inactive or inconclusive; also: nearly all actives have a fitted effect of over 50% in size; also: potency is read from the fitted curve at half-maximal effect)
In short: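 Tet-on RORγ CHO cells carrying a ROR response element–luciferase reporter were pretreated with compounds for 2 h, then induced with 1 uM (final) doxycycline hyclate for 16 h at 37 C. Antagonism was read as decreased ONE-Glo luminescence.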

[8] = qHTS assay to identify small molecule agonists of the AP-1 signaling pathway - cell viability counter screen (AID 1159525); also: nearly all actives have a fitted effect of over 55% in size
In short: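 Luminescent ATP readout (Cell Titer Glo, 30 min RT), normalised to DMSO and tetra n-octyl ammonium bromide controls. Cells were ME-180 AP-1-bla in 0.5% dialyzed FBS Opti-MEM, with a 5 h, 37 °C compound exposure.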

[9] = qHTS assay to identify small molecule agonists of the AP-1 signaling pathway (AID 1159526)
[10] = qHTS assay to identify small molecule agonists of the vitamin D receptor (VDR) signaling pathway - cell viability counter screen (AID 743224; active = well fitted curve in the direction sought with a large enough effect in the repeat runs; an effect the other way counts as inactive or inconclusive; also: nearly all actives have a fitted effect of over 50% in size; also: potency is read from the fitted curve at half-maximal effect)
In short: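 Here cell health was gauged by luminescent ATP detection (CellTiter-Glo, 30 min RT) in VDR-bla cells that had been incubated with test compounds for 16 h at 37C and 5% CO2.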

Measured: Potency

NC(=O)NNc1ccccc1
inactive: [1] | [2] | [3] | [4] | [5] | [6] | [7] | [8] | [9]

OCC1CCCO1 (configuration not stated)
inactive: [1] | [2] | [3] | [4] | [5] | [6] | [7] | [8] | [9]

COC(=O)Nc1nc2ccc(Sc3ccccc3)cc2[nH]1
54.5 µM (active) and inactive: [7]
active: [6] 26.6 µM
inactive: [1] | [2] | [3] | [4] | [5] | [8] | [9]

Oc1ccc2ccccc2c1
inactive: [10] | [1] | [2] | [3] | [4] | [5] | [7] | [8] | [9]

O=C1CCCCC1
inactive: [1] | [2] | [3] | [4] | [5] | [6] | [7] | [8] | [9]

OCC#CCO
inactive: [10] | [1] | [2] | [3] | [5] | [7] | [8] | [9]
inactive and 54.5 µM (active): [6]

CC(C)(CO)COC(=O)C(C)(C)CO
inactive: [10] | [1] | [2] | [3] | [4] | [5] | [6] | [8] | [9]

Cc1cc(O)c2c(c1)C(=O)c1cc(O)cc(O)c1C2=O
inactive: [1] | [2] | [3] | [4] | [5] | [7] | [8]
24 µM (active) and inactive: [10]

O=C(O)c1cc(-c2ccccc2)nc2ccccc12
inactive: [10] | [1] | [2] | [3] | [4] | [5] | [6] | [8] | [9]

COCC(C)O (configuration not stated)
inactive: [1] | [2] | [3] | [4] | [5] | [6] | [8] | [9]

O=[N+]([O-])c1cc(N(CCO)CCO)ccc1NCCO
inactive: [10] | [1] | [2] | [3] | [4] | [5] | [8] | [9]

CC1COc2ccccc2N1C(=O)C(Cl)Cl (configuration not stated)
active: [7] 61 µM and 48.5 µM
inactive: [10] | [1] | [2] | [3] | [5] | [6] | [8] | [9]

CCCCC(CC)COC(=O)CCCCCCCC(=O)OCC(CC)CCCC (configuration not stated)
inactive: [10] | [1] | [2] | [3] | [4] | [5] | [6] | [8] | [9]

c1ccc2[nH]cnc2c1
inactive: [1] | [2] | [3] | [4] | [5] | [6] | [7] | [8] | [9]

S=c1nc[nH]c2nc[nH]c12
inactive: [2] | [3] | [4] | [6] | [7] | [8] | [9]
active: [10] 15.1 µM and 10.6 µM | [1] 4.25 µM

CC(C)(C)C(=O)C1C(=O)c2ccccc2C1=O
inactive: [10] | [1] | [2] | [3] | [4] | [5] | [8] | [9]
active: [7] 17.1 µM and 30.6 µM

CN(C)c1ccc(C(=N)c2ccc(N(C)C)cc2)cc1
active: [7] 21.4 µM and 20.9 µM
inactive: [1] | [2] | [3] | [4] | [5] | [8] | [9]

CCCCCCCCC
inactive: [1] | [2] | [3] | [4] | [5] | [6] | [7] | [8] | [9]

C=C(C)C(=O)OCCCCCC
inactive: [10] | [1] | [2] | [3] | [4] | [5] | [6] | [8] | [9]

O=S(=O)(O)c1cc(S(=O)(=O)O)c2c(N=Nc3ccccc3)c(O)ccc2c1
inactive: [10] | [1] | [2] | [3] | [4] | [5] | [6] | [8] | [9]

Oc1ccc2ccccc2c1N=Nc1ccccc1
inactive: [10] | [1] | [2] | [3] | [5] | [6] | [7] | [8]

CC1=C(/C=C/C(C)=C/C=C/C(C)=C/CO)C(C)(C)CCC1
inactive: [10] | [1] | [2] | [3] | [4] | [5] | [6] | [8] | [9]

CC1CC(OC(=O)c2ccccc2O)CC(C)(C)C1 (configuration not stated)
inactive: [1] | [2] | [3] | [4] | [5] | [6] | [7] | [8]
34.3 µM (active) and inactive: [10]

CC(C)NCC(O)COc1cccc2ccccc12 (configuration not stated)
inactive: [10] | [1] | [2] | [3] | [4] | [5] | [6] | [7] | [8]

C=C(C)C(=O)OCC(CC)(COC(=O)C(=C)C)COC(=O)C(=C)C
inactive: [10] | [1] | [2] | [3] | [5] | [6] | [7] | [8] | [9]

O=Nc1ccc(O)cc1
inactive: [1] | [2] | [3] | [4] | [5] | [6] | [7] | [8] | [9]

C/C=C(C)/C=C/C=C(C)C
inactive: [10] | [1] | [2] | [3] | [4] | [5] | [6] | [8]
